The text below walks through data of PubChem BioAssay.

The source made the active and inactive calls. Unless noted, how the calls were made is not given here.

Assay [1] can be described thus: compound effects on lung adenocarcinoma cell viability – A549, calcein-AM fluorescence, 48 h, basal, profiling panel (AID 1162). Further: test concentration not given here. Conditions: higher = more signal.
Assay [2] in a line: compound effects on differentiated 3T3-L1 adipocyte viability – cell-based, 3T3-L1 adipocytes, calcein-AM fluorescence, 48 h, basal, profiling panel (AID 1163). Further: test concentration not given here. As to conditions: 3T3-L1 adipocytes viability, higher = more signal.
Assay [3] in a line: compound effects on hepatocellular carcinoma cell viability – HepG2, calcein-AM fluorescence, 48 h, basal, profiling panel (AID 1164). Further: test concentration not given here. Conditions: higher = more signal.
Assay [4] can be described thus: compound effects on multiple myeloma cell viability – MM1S, calcein-AM fluorescence, 48 h, basal, profiling panel (AID 1165). Further: test concentration not given here. As to conditions: higher = more signal.
Assay [5] can be described thus: calcein-AM signal in unstimulated myeloma cells – cell-based, calcein-AM fluorescence, 48 h, PK04 Diversity Set, profiling panel (AID 1166).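 Further: cells grown under basal conditions without added stimulus; test concentration not given here.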 Conditions: RPMI8226 myeloma viability, higher = more signal.
Assay [6] can be described thus: JC-1 mitochondrial signal, unstimulated HepG2 cells – cell-based, JC-1 fluorescence, 24 h, 100 nL compound, profiling panel (AID 1167). Further: test concentration not given here. Conditions: HepG2 mitochondrial potential, higher = more signal.
A short description of assay [7]: JC-1 mitochondrial signal, unstimulated adipocytes – cell-based, JC-1 fluorescence, 3T3-L1 adipocytes, 24 h, 100 nL compound, profiling panel (AID 1168). Further: test concentration not given here. As to conditions: JC-1 mitochondrial fluorescence, higher = more signal, called active from +8 up or from −8 down.
Assay [8] can be described thus: JC-1 mitochondrial signal, unstimulated myeloma cells – cell-based, JC-1 fluorescence, RPMI8226, 24 h, 100 nL compound, profiling panel (AID 1169). Further: test concentration not given here. As to conditions: JC-1 mitochondrial potential fluorescence, higher = more signal.
A short description of assay [9]: JC-1 mitochondrial signal, unstimulated MM1S myeloma – cell-based, JC-1 fluorescence, 24 h, 100 nL compound, profiling panel (AID 1170). Further: test concentration not given here. As to conditions: MM1S mitochondrial potential, higher = more signal.
Assay [10] in a line: resazurin metabolic signal in A549 cells – cell-based, resazurin fluorescence, 24 h, PK04 Diversity Set, profiling panel (AID 1171). Further: test concentration not given here. As to conditions: A549 viability, higher = more signal, called active from +8 up or from −8 down. In general terms: The colour change of resazurin is a common sign of viable cells or microbes.
The nature of assay [11]: resazurin metabolic signal in HepG2 cells – cell-based, resazurin fluorescence, 24 h, PK04 Diversity Set, profiling panel (AID 1172). Further: test concentration not given here. As to conditions: HepG2 viability, higher = more signal.
Assay [12] can be described thus: budding yeast growth changes without added modifier – OD600, strain BY4716, 24 h, basal condition, primary screen (AID 1173). As to conditions: S. cerevisiae BY4716 growth, OD600, 24 h; higher = more signal, called active from +8 up or from −8 down.
Assay [13] can be described thus: viability profiling in MM1S myeloma cells – cell-based, resazurin fluorescence, basal, 24 h, PK04 Diversity Set, profiling panel (AID 1174). Further: test concentration not given here. Conditions: higher = more signal, called active from +8 up or from −8 down.
In assay [14] the target is Dihydroorotate dehydrogenase (quinone), mitochondrial (Plasmodium falciparum (isolate 3D7)) (UniProt Q08210). Kind of assay: inhibition of P. falciparum DHODH – biochemical, C-terminal His tag, absorbance 600 nm, primary screen (AID 1175).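 Further: recombinant parasite enzyme with a five histidine tag at its C terminus; test concentration not given here.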 As to conditions: PfDHODH enzyme, DCIP absorbance 600 nm; higher = more signal, called active from +8 up or from −8 down.
Assay [15] can be described thus: inhibition of PAO1 biofilm formation – strain PAO1, LB-PBS medium, absorbance 600 nm, primary screen (AID 1176). Further: test concentration not given here. As to conditions: P. aeruginosa PAO1 growth/biofilm, A600, 12 h; higher = more signal.
Assay [16] is described as follows: growth modulation of vineyard yeast isolate – strain RM11-1a, OD600, basal, 24 h, primary screen (AID 1177).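 Further: cultures grown under basal conditions with no added stressor; test concentration not given here.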 As to conditions: S. cerevisiae RM11-1a growth, OD600, 24 h; higher = more signal, called active from +8 up or from −8 down.
Assay [17] can be described thus: growth of efflux-deficient E. coli DRC39 – strain DRC39, OD650, 24 h, E. coli filamentation inducers, primary screen (AID 1178).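 Further: growth measured as culture turbidity by optical density at 650 nm; test concentration not given here.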 As to conditions: E. coli DRC39 acrAB, higher = more signal, called active from +8 up or from −8 down.
Assay [18] is described as follows: growth of efflux-deficient E. coli DRC39 – strain DRC39, OD650, 48 h, E. coli filamentation inducers, primary screen (AID 1179).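 Further: screen aims at cell division blockers that make cells filament.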 As to conditions: E. coli DRC39 delta-acrAB growth, higher = more signal, called active from +8 up or from −8 down.
The nature of assay [19]: viability profiling in RPMI8226 myeloma cells – cell-based, resazurin fluorescence, basal, 24 h, PK04 Diversity Set, profiling panel (AID 1180).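 Further: RPMI8826 multiple myeloma cell line at 5000 cells per well; test concentration not given here.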 Conditions: higher = more signal.
The target in assay [20] is E3 ubiquitin-protein ligase XIAP (Homo sapiens) (UniProt P98170). Kind of assay: small molecules binding XIAP protein – biophysical, small-molecule microarray, fluorescence 635 nm, primary screen (AID 1181).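 Further: score merges 667 nm emission and signal to noise over triplicate slides.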 As to conditions: higher = more signal.
E3 ubiquitin-protein ligase XIAP (Homo sapiens), sequence (P98170 whole entry, looked up): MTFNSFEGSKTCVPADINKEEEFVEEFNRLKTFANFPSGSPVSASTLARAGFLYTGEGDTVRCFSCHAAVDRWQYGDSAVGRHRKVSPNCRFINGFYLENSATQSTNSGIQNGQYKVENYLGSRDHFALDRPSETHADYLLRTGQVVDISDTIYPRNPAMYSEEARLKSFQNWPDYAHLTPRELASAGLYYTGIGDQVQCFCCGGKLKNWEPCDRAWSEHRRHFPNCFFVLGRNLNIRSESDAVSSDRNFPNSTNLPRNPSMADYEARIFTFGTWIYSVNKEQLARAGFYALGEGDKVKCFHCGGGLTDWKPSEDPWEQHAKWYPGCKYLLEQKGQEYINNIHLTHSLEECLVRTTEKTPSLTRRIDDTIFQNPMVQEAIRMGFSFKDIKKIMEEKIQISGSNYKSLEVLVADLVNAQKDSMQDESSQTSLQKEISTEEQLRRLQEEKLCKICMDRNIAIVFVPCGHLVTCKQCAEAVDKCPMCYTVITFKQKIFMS

Dihydroorotate dehydrogenase (quinone), mitochondrial (Plasmodium falciparum (isolate 3D7)), sequence (Q08210 whole entry, looked up): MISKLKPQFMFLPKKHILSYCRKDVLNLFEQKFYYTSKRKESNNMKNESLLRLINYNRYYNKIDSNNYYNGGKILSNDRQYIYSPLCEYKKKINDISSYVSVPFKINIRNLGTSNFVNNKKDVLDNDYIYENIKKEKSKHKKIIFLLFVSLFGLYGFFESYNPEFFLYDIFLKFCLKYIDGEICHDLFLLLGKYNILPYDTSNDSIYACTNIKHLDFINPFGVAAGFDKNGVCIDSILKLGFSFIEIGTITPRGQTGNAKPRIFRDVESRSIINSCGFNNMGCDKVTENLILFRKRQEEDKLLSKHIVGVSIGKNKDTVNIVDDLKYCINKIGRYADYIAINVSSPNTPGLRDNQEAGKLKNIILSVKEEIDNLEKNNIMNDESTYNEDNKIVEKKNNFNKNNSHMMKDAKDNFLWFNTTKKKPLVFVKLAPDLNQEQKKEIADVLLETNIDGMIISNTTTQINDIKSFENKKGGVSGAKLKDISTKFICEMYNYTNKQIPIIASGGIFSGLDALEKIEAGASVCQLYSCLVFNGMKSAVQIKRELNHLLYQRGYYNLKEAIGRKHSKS

For the compound `CC(=O)OC[C@H]1O[C@@H](ON=C2[C@H]3CCn4c(=O)n(-c5ccccc5)c(=O)n4[C@H]3[C@H](O)[C@@H]3O[C@H]23)[C@H](OC(C)=O)[C@@H](OC(C)=O)[C@@H]1OC(C)=O`, the z-score in assay [1] is -0.0311; in assay [2] it was -1.14; in assay [3] it was 0.707; in [4], -0.0928; in assay [5], -0.105; in [6], -0.506. Moreover, the z-score in assay [7] was -0.0849 (inactive); in assay [8], -0.0535; in assay [9] it was -0.64; in [10], -0.713 (inactive); in [11], -0.779; in assay [12] it was -0.499 (inactive). The z-score is -0.718 (inactive) in [13]; -0.443 (inactive) in assay [15]; -0.184 (inactive) in assay [16]; 0.435 (inactive) in assay [17]; 0.381 (inactive) in assay [18]; -1.1 in [19]. Also, the composite z-score in assay [14] was -1.44 (inactive); in assay [20], -0.174.
With `COc1ccc(O[C@H]2C=C[C@@H](c3ccccc3)O[C@@H]2CON=C(C)CCN2CCCc3nc(C)c(C)cc32)cc1`, the z-score was 0.0505 in [1]; -0.351 in assay [2]; -0.491 in assay [3]; -2.13 in [4]; -2.37 in assay [5]; 2.98 in assay [6]. For the same compound, the z-score is -0.853 (inactive) in [7]; 0.414 in assay [8]; -0.294 in assay [9]; 0.154 (inactive) in assay [10]; 0.165 in assay [11]; -0.855 (inactive) in assay [12]. The z-score in assay [13] is -0.662 (inactive); in assay [15], 0.699 (inactive); in assay [16] it was -0.351 (inactive); in assay [17] it was -0.321 (inactive); in assay [18], -0.112 (inactive); in assay [19] it was -0.164. In addition, the composite z-score is -0.752 (inactive) in [14] and 2.22 in [20].
Consider `CCOC(=O)CCN1C(=O)[C@H]2[C@H]3[C@H](O)[C@H](O)CC(=NOCC(C)C)[C@@H]3CC[C@H]2C1=O`, for which the z-score in assay [1] was -0.0819; in assay [2], 0.472; in [3] it was -0.194; in assay [4], 0.268; in assay [5] it was -0.706; in assay [6], -1.05. In addition, the z-score was -0.717 (inactive) in assay [7]; 0.562 in assay [8]; 0.104 in assay [9]; -0.237 (inactive) in [10]; -0.452 in assay [11]; -0.824 (inactive) in assay [12]. In addition, the z-score is -0.665 (inactive) in assay [13]; 0.377 (inactive) in assay [15]; -0.992 (inactive) in assay [16]; -0.268 (inactive) in assay [17]; -0.321 (inactive) in assay [18]; -0.889 in assay [19]. Further, the composite z-score in [14] was -0.449 (inactive); in [20], 0.0819.
`CC(=O)OC[C@H]1O[C@H](CC=NOC(C)CN2CCCCc3nc(C)c(C)cc32)C=C[C@@H]1OC(C)=O` (stereo not given in full): the z-score was -0.348 in [1]; -1.19 in [2]; -0.276 in assay [3]; 0.0965 in assay [4]; -1.26 in assay [5]; -0.681 in assay [6]. Besides, the z-score in assay [7] is -1.05 (inactive); in assay [8] it was -0.31; in assay [9], -0.182; in assay [10], -0.146 (inactive); in [11] it was 0.351; in assay [12], 0.515 (inactive). Moreover, the z-score was 0.535 (inactive) in assay [13]; -0.266 (inactive) in assay [15]; 0.575 (inactive) in [16]; 0.132 (inactive) in assay [17]; -0.269 (inactive) in assay [18]; 0.46 in assay [19]. The composite z-score in assay [14] was -0.582 (inactive); in assay [20], 0.23.
For `COc1ccc(COC(=O)NN=C2C[C@@H](O)[C@@H](O)[C@@H]3[C@@H]4C(=O)N([C@@H](C)c5ccccc5)C(=O)[C@@H]4CC[C@@H]23)cc1`, the z-score in assay [1] is -0.173; in assay [2], 0.0685; in [3] it was -0.966; in [4], 0.434; in assay [5] it was -1.26; in [6], -0.697. Further, the z-score in assay [7] was -0.132 (inactive); in assay [8], -0.189; in assay [9], -0.369; in assay [10] it was 0.0487 (inactive); in assay [11] it was -0.295; in assay [12], 0.501 (inactive). The z-score in [13] is -0.525 (inactive); in [15], -0.0363 (inactive); in assay [16], -0.887 (inactive); in [17], 0.0247 (inactive); in assay [18] it was 0.528 (inactive); in assay [19], -0.521. In addition, the composite z-score is -0.194 (inactive) in assay [14] and -0.126 in assay [20].
